Source: PubChem BioAssay
The list is not random: actives were taken first. Their share in the collection is about 7.6%.
Giardia killer: Giardia lamblia killing | activity change, % at 7.66 µM, hits read low | actives 0.15% (n = 340,000) | AID 540267 | Giardia lamblia trophozoite viability; in the data active = activity change below about -80%; inconclusive = between about -30% and that limit;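 note: parasites exposed to compound for two days anaerobically before the ATP read; % is set by controls: 0 for no effect and ±100 for the full control effect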
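Trophozoites 100 cells/well + cpd; 48 hrs, 37 deg C, anaerobic. ATPLite 1-Step added, 15-30 min RT, luminescence read (ATP-based viability).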
RORgamma inh: blocks mouse ROR gamma transcriptional activity; P51450; Potency, µM (doses to about 53.6 µM), for the others: at the highest dose activity change, negative = inhibition, actives largely listed as inhibitors; Drosophila S2 Gal4-RORgamma UAS-luciferase reporter, 20 h; actives 5.4% (n = 310,000); note: potency is the fitted concentration of half-maximal effect; % is set by controls: 0 for no effect and ±100 for the full control effect; nearly all actives have a fitted effect of over 60% in size
Target sequence (P51450 whole entry, looked up, the tested form may be a part): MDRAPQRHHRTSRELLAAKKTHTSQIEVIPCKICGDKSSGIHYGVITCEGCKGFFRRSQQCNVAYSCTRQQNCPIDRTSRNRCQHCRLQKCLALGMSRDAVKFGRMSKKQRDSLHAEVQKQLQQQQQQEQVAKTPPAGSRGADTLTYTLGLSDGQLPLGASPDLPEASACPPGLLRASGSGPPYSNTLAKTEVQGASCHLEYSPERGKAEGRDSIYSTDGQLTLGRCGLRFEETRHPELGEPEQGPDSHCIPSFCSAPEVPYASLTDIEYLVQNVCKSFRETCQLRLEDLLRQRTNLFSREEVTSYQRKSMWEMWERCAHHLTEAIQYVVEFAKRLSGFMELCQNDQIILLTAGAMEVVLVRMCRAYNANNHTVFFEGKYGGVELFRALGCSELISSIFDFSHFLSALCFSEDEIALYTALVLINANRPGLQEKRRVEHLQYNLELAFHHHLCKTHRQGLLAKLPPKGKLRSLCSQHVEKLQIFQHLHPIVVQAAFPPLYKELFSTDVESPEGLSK
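Using a luciferase readout, inhibitors were identified by reduced reporter activity in Drosophila cells coexpressing a copper-inducible Gal4–ROR gamma fusion and UAS-driven Photinus luciferase, incubated 20 hr after 700 uM copper sulfate.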
ELG1 DNA repair: blocks ELG1-dependent DNA repair in HEK293T cells; actives 2.3% (n = 330,000); Potency, µM (highest dose often 46.1 µM), inactives show at the highest dose activity change, negative = inhibition, actives largely listed as inhibitors; AID 504467; HEK293T ELG1-luciferase reporter, luminescence, 16 h; DNA damage induced by 5-fluorouridine; note: potency is the fitted concentration of half-maximal effect; % is set by controls: 0 for no effect and ±100 for the full control effect; nearly all actives have a fitted effect of over 55% in size
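DMSO vehicle served as the neutral condition. Each well held 2,000 cells given 5-fluorouridine plus compound; after 16 hr at 37 °C/5% CO2, ONE-Glo was added and luciferase measured 30 min later.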
VP16 counter: inhibits Gal4-VP16 luciferase reporter, ROR gamma counter-screen. actives 3.5% (n = 310,000). Drosophila S2 Gal4-VP16 UAS-luciferase, luminescence, 20 h. Potency, µM (titrated, usually from 53.6 µM), for inactives: at the top dose activity, negative = inhibition, most hits filed as inhibitors;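 note: Gal4-VP16 expression switched on by copper sulfate through the metallothionein promoter; potency is the fitted concentration of half-maximal effect; % is set by controls: 0 for no effect and ±100 for the full control effect; nearly all actives have a fitted effect of over 50% in size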
p53 reactivation: restores transcriptional activity of mutant p53 | H1299 p53-A138V BP100-luciferase reporter, luminescence, 24 h | Potency, µM (titrated, usually from 92.2 µM), without a hit: top-dose activity change, positive = activation, hits mostly activators | actives 0.063% (n = 320,000); note: potency is the fitted concentration of half-maximal effect; % of control where 0% means no effect; nearly all actives have a fitted effect of over 45% in size
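p53-null H1299 cells stably carrying temperature-sensitive p53-A138V and a BP100-luciferase reporter were pinned with compounds (4-point, 1:5 series) and held 24 hrs at 37 deg C. Luminescence was read 10 min after detection reagent.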
BRCA1 expr act: increases BRCA1 expression; MCF7-BRCA1-FFLuc reporter, luminescence, 48 h; response scale: scaled: vehicle 0%, 10 µM genistein 100%; actives 1.1% (n = 380,000); Potency, µM (doses to about 46.1 µM), for inactives: top-dose activation, actives largely listed as activators; AID 624202; note: potency is the fitted concentration of half-maximal effect; nearly all actives have a fitted effect of over 80% in size
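Cells: MCF7-BRCA1-FFLuc, 2000/well. Exposure: 48 h, 37 °C, 5% CO2. Read: luminescence, 15 min post-substrate. Controls: genistein 10 microM (maximal activation), DMSO (neutral).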
Active calls of the source: *; ? = inconclusive; / = no result given; [ ] = another dose, or the depositor's remark. Unless noted, calls come from the whole dose curve; as a rule, active = well fitted curve in the direction sought with a large enough effect; inconclusive = small, poorly fitted or top-dose-only effect, or another doubt; inactive = no such curve, though single readings can be large; an effect the other way counts as inactive or inconclusive.

SMILES	Giardia killer	RORgamma inh	ELG1 DNA repair	VP16 counter	p53 reactivation	BRCA1 expr act
CCOC(=O)[C@H]1[C@H]2COc3cc(OC)ccc3[C@@H]2N2C(=O)c3cc(F)c(F)cc3NC(=O)[C@@]12C	-5	/	?	/	-11%	-29%
O=c1c2cccnc2[nH]c(=S)n1CCC1=CCCCC1	-6	0.89µM*	15%	1.6µM*	27%	-8%
Cc1ccc2nc(SCC(=O)c3ccc(O)cc3O)[nH]c2c1	3	-94%	?	3.2µM*	7%	?
O=C(O)C(c1ccccc1)N1C(=O)/C(=C/c2cccs2)SC1=S (stereo not given)	-8	-23%	-14%	-10%	-2%	0%
O=c1c2c(nc3cc(-c4ccccc4)[nH]n13)CCC2	-6	-36%	?	-7%	?	?
Cc1ccc(NC(=O)/C=C2\NC(=O)CS2)cc1	-25	?	?	-6%	?	?
O=C(NCCOc1ccccc1)c1ccccc1Cl	9	-26%	?	?	7%	?
CCCc1cc(-c2n[nH]c(=S)n2C(C)c2ccccc2)cs1 (stereo not given)	-11	7.1µM*	-1%	7.1µM*	3%	-18%
Cc1cc(C)c(S(=O)(=O)NCC23C=CC(O2)C2C(=O)N(c4ccccc4)C(=O)C23)c(C)c1 (stereo not given)	-29	16µM*	2%	?	-3%	-2%
CCc1noc(C)c1C(=O)Nc1nnc(C2CCCCC2)s1	/	11µM*	-7%	?	3%	/
COc1ccc(-c2cc(C(F)F)n3ncc(C(=O)N4CCCCC4)c3n2)cc1	5	?	?	-13%	0%	-42%
Cc1ccc2occ(/C=N/NC(N)=S)c(=O)c2c1	8	-32%	?	4%	1%	13%
CCCCOC(=O)C1=C(C)Nc2nnnn2C1c1ccccc1Cl (stereo not given)	12	-11%	?	?	11%	-27%
N#CC(c1ccc(Cl)cc1)c1nc2ccccc2nc1C(F)(F)F (stereo not given)	1	?	4%	10µM*	9%	-20%
Cc1nc(NC(=O)c2ccccc2)sc1Cc1ccc2c(c1)OCO2	-1	13µM*	-14%	?	?	69%
CCOCCN1CCN(c2c(CC)c(C)nc3cc(-c4cc(OC)cc(OC)c4)nn23)CC1	10	?	6.5µM*	-15%	-8%	-62%
O=C(/C=C/c1cccc2ccccc12)c1ccncc1	?	-88%	26%	8.9µM*	?	-73%
C[n+]1cccc2cccc([O-])c21	17	-13%	?	2%	-10%	-10%
O=C(COC(=O)c1ccc(Cl)nc1)NC1CCCCCC1	40	/	5%	/	-3%	1%
S=C(c1ccc(N2CCCC2)cc1)N1CCCCC1	-7	8.9µM*	?	?	?	28%
O=C(N/N=C/c1ccc([N+](=O)[O-])cc1)c1cccnc1	-10	?	13%	2%	-8%	11%
COc1ccc(-c2nnc(-c3cccs3)o2)cc1OC	16	29%[0.365 µM]	?	/	?	5µM*
CN(C)S(=O)(=O)c1cc(S(=O)(=O)N(C)C)c(Cl)cc1N	7	40%	-5%	1%	-6%	1%
CCC(CC)C(=O)Nc1nnc(SCC(=O)NC2CCCCC2)s1	-8	-1%	1%	5%	-2%	-13%
CC1=CC(C)(C)n2c(O)c(N=NC(N)=S)c3c(C)c(C)cc1c32	-6	6%	-2%	6%	2%	16%
SMILES	Giardia killer	RORgamma inh	ELG1 DNA repair	VP16 counter	p53 reactivation	BRCA1 expr act
Cc1ccc(S(=O)(=O)CCC(=O)OCC(=O)N2CCc3ccccc32)cc1	6	-23%	19%	-12%	-11%	19%
COc1ccc(/C=N/NC(=O)c2cccc([N+](=O)[O-])c2)cc1OC(=O)c1ccc(C)cc1	3	5µM*	-5%	?	1%	-51%
Cc1ccc(S(=O)(=O)Nc2c(C)nn(C)c2C)cc1	9	12%	?	-8%	0%	-12%
O=C1/C(=C/c2ccco2)CCc2ccccc21	-11	?	?	?	?	36%
COc1cc(OC)c(/C=N/NC(N)=S)cc1Br	6	8.9µM*	?	?	-16%	-1%
COc1cc(N=c2ssnc2Cl)c(OC)cc1Cl	-8	?	?	25µM*	-32%	-15%
CCCCC[C@@H]1CCCCC[C@H](O)C[C@@H](O)[C@@H](O)/C=C/C(=O)O1	/	/	/	/	/	-18%
Cc1ccc(N=C2NC(=O)/C(=C/c3cn(C)c4ccccc34)S2)cc1C	-7	13µM*	?	?	14%	-45%
NNc1ccc2c(C(F)(F)F)cc(C(F)(F)F)nc2n1	-12	13µM*	8%	1%	0%	-25%
CCOC(CCn1c(SCC(=O)Nc2cc(C)on2)nc2ccccc2c1=O)OCC	-7	-5%	21µM*	1%	0%	-22%
Cc1cccc(NC(=S)/N=C(\N)Nc2nc(C)c3ccccc3n2)c1	-5	2.2µM*	-11%	5µM*	?	-46%
COCCCn1c(=O)cc(C)[nH]c1=S	-2	-10%	-4%	-5%	0%	-20%
CC1=CC(C)(C)n2c(O)c(N=NC(N)=S)c3cccc1c32	7	1.1µM*	15%	2µM*	-3%	-1%
COc1cc([N+](=O)[O-])ccc1NC(=S)NNC(=O)c1ccc2c(c1)OCO2	-28	-30%	1%	-19%	-28%	6%
O=C(N/N=C/c1ccc(Cl)cc1Cl)c1ccc2nc[nH]c2c1	0	0%	?	11%	11%	60%
CCOC(=O)N1CCC(NC(=O)CSCc2nc(-c3ccc(OCC)cc3)oc2C)CC1	?	4%	13µM*	-4%	-2%	0%
